Screening data as filed in PubChem BioAssay.
Compounds with a hit are over-represented: about 1.6% of the library has one in this group of screens.
GRK2 aptamer HTS – inhibitors of human GRK2 displacing RNA aptamer; inhibition of aptamer binding, % at 10 µM; bead flow cytometry, FAM-aptamer displacement from GRK2; P25098; 0.59% of 330,000 active;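 active = inhibition of aptamer binding above 40%, roughly 3 SD of noise, on plates passing a quality check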;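 note: median bead fluorescence of bound FAM aptamer so fluorescent compounds give negative values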
Yeast superoxide – yeast age-related superoxide inhibition as caloric restriction mimetic; superoxide response (% of plate mean), % at 10 µM; S. cerevisiae aged cells, superoxide DHE fluorescence; active compounds read low; AID 2690; 0.18% of 330,000 active;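 active = superoxide response under a set limit, about three screen SD below normal, cut at about 65% in these data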;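 note: yeast aged for seven days with compound at 30 °C before DHE staining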
ATG4B inhibitor – ATG4B (human) cysteine protease inhibition | AID 504462 | 0.51% of 340,000 active | Q9Y4P1 | inhibition, % at 8.33 µM | ATG4B cleavage of LC3-PLA2, NBD-HPC fluorescence, 1 h; in the data active = inhibition above about 40%
Target sequence (Q9Y4P1 whole entry, looked up): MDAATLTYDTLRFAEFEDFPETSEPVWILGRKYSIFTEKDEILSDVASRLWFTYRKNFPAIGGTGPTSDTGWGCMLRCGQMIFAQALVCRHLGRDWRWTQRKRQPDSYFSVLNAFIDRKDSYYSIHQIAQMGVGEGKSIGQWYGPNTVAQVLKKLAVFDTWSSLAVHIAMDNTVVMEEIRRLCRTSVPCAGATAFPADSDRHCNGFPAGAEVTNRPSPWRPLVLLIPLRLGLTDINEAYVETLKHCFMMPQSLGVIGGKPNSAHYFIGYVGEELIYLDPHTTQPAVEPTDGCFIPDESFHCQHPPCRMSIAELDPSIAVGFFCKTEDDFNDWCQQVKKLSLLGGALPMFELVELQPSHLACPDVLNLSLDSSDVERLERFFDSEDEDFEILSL
Efflux pump inh – antifungal efflux pump inhibition, Nile Red retention. S. cerevisiae Candida pump triplex. inhibition, % at 10 µM. 0.44% of 330,000 active. AID 485275;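 active = plate passing quality check with inhibition over a set limit, or well fluorescence over plate mean plus 4 SD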;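 note: Nile Red retained in pooled yeast measured as flow cytometry median fluorescence; higher means more Nile Red kept so more efflux inhibition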
CR mimetic CP – confirmation of caloric restriction mimetics inhibiting yeast age-related superoxide; shares compounds with Yeast superoxide; S. cerevisiae aging, superoxide DHE fluorescence; active compounds read low; superoxide response (% of plate), % at 10 µM; 1% of 850 active; AID 434994;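 active = superoxide signal below 65% of the plate average of sample wells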;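 note: cells aged with compound for 7 days at 30 degrees C before staining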
DHE fluor count – DHE fluorescence interference, counter-screen artifact. S. cerevisiae BY4741, flow cytometry; active compounds read low. fluorescence response, % at 10 µM. 850 tested, under 10 active. shares compounds with Yeast superoxide. AID 435000;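 active = fluorescence response below 15%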;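 note: lower means stronger quenching of DHE signal or ROS scavenging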
Of the large screens only hits and unclear results are named; the others gave an inactive call (follow-up assays come after a bar, where shown).

C=CCNC(=O)c1c(Cl)nc(C)c([N+](=O)[O-])c1C	none
CC(OC(=O)Cc1n[nH]c(=O)c2ccccc12)C(=O)Nc1ccc(F)cc1 (configuration not stated)	none
COc1ccc(CC(=O)N(Cc2ccccc2)C(C)C)cc1	none
CCOc1ccc(NC(=O)CCn2nc(C)c(S(=O)(=O)N3CCCCC3)c2C)cc1	Yeast superoxide 58 | CR mimetic CP inactive | DHE fluor count inactive
Cc1ccc(C(=O)Cn2c(C)cc(C)c(C#N)c2=O)cc1	none
CCOc1ccc2nc(SCC(=O)c3ccc(O)cc3O)sc2c1	Yeast superoxide 50 | CR mimetic CP inactive | DHE fluor count inactive
N#C/C(=N\Nc1cccc(C(F)(F)F)c1)C(=O)c1ccsc1	Yeast superoxide 64 | CR mimetic CP inactive | DHE fluor count inactive
COc1cc(C2Nc3cccc4cccc(c34)N2)ccc1OC(C)=O	none
Nc1cccn2c(-c3ccc(Cl)c(Cl)c3)cnc12	none
Cc1ccc(-c2n[nH]c(Cc3ccccc3)n2)cc1	none
Cc1sc2ncnc(SCC(=O)N3CCN(C(=O)c4ccco4)CC3)c2c1C	none
O=C1CC(=C2c3ccccc3-c3ccccc32)C(=O)N1CCCCN1CCN(c2ccccc2)CC1	Yeast superoxide 15 | CR mimetic CP inactive | DHE fluor count inactive
O=C(NNC(=O)C1CC=CCC1C(=O)O)c1ccc(Cl)cc1 (configuration not stated)	none
C=C(C)CNC(=S)NNC(=O)CCn1c2cc(Cl)ccc2c2ccc(Cl)cc21	none | CR mimetic CP inactive | DHE fluor count inactive
O=C1CC(N2CCN(S(=O)(=O)c3ccccc3F)CC2)C(=O)N1c1ccc(F)cc1F (configuration not stated)	Yeast superoxide 65 | CR mimetic CP inactive | DHE fluor count inactive
CC(=O)c1ccc(N2CCN(S(=O)(=O)c3c(C)[nH]c(C)c3C(=O)N3CCCC3)CC2)cc1	none
CCOC(=O)CSc1nc2ccccc2c(=O)n1CC	none
N#Cc1ccc(Cl)cc1NC(=O)CNCc1cccs1	Yeast superoxide 63 | CR mimetic CP inactive | DHE fluor count inactive
CCOc1cccc(-c2nnc(SCC(=O)Nc3ccc(OC)c(OC)c3)n2N)c1	none | CR mimetic CP inactive | DHE fluor count inactive
COc1ccc(C2(C(=O)NCCc3ccccc3)CCCC2)cc1OC	Yeast superoxide 47 | CR mimetic CP inactive | DHE fluor count inactive
CC1(C)CC(N2CN(C3CCCCC3)CC2=O)CC(C)(C)N1	Yeast superoxide 61 | CR mimetic CP inactive | DHE fluor count inactive
NS(=O)(=O)OCCCc1ccc(C(F)(F)F)cc1	none
CCOc1ccccc1NC(=O)COC(=O)C(CC(C)C)N1C(=O)C2CC=CCC2C1=O (configuration not stated)	Yeast superoxide 65 | CR mimetic CP inactive | DHE fluor count inactive
C=C(C)CNC(=S)NNC(=O)CCn1c2ccccc2c2ccccc21	none | CR mimetic CP inactive | DHE fluor count inactive
C=C(C)CNC(=S)NNC(=O)c1ccncc1	none
O=C(CCn1cnc2ccccc21)N/N=C/c1ccc(O)cc1	Yeast superoxide 65 | CR mimetic CP inactive | DHE fluor count inactive
COc1ccc(C2=CC(=O)C[C@H](c3ccc4c(c3)OCO4)C2)cc1	none
O=C(Cn1cnc2ccccc21)N/N=C/c1ccccn1	Yeast superoxide 21 | CR mimetic CP inactive | DHE fluor count inactive
Cc1ccc(N2CCN(S(=O)(=O)N3CCOCC3)CC2)cc1C	none
Cc1cc(C)cc(NC(=O)N2CCNC(=O)C2CC(=O)Nc2cc(Cl)ccc2Cl)c1 (configuration not stated)	Yeast superoxide 64 | CR mimetic CP inactive | DHE fluor count inactive
O=[N+]([O-])c1ccccc1/C=C/CN1CCN(Cc2ccc3c(c2)OCO3)CC1	none
COc1ccc(-n2nnnc2CNC(=O)c2ccc(S(=O)(=O)N3CCOCC3)cc2)cc1	Yeast superoxide 60 | CR mimetic CP inactive | DHE fluor count inactive
Cc1cc([N+](=O)[O-])ccc1NC(=O)CSc1nnc(C)n1C	none
O=C(Nc1nc(-c2ccco2)c(-c2ccco2)s1)c1ccc(F)cc1F	none (no result: GRK2 aptamer HTS, Yeast superoxide, Efflux pump inh)
CCOC(=O)c1ccc(N2C(=O)Cc3ccccc3C2=O)cc1	none
CC(C)n1cnc2c(NCc3ccccc3)cc(N[C@H](C)CO)cc21	none
COc1cccc(NC(=O)CSc2nnc(-c3cccc(OC(C)C)c3)n2N)c1	none | CR mimetic CP inactive | DHE fluor count inactive
CCOC(=O)c1cnc2cc(-c3ccc(Br)cc3)nn2c1C	none | CR mimetic CP inactive | DHE fluor count inactive
O=C(COC(=O)c1cc(S(=O)(=O)N2CCOCC2)cs1)c1ccccc1	Yeast superoxide 64 | CR mimetic CP inactive | DHE fluor count inactive
CCCCNC(=O)C1(NC(=O)Nc2ccc(C)cc2)CCCCC1	none
O=C(NC(Cc1ccccc1)C(=O)O)/C(=C/c1ccccc1)NC(=O)c1ccccc1 (configuration not stated)	Yeast superoxide 65 | CR mimetic CP inactive | DHE fluor count inactive
COC(=O)CN1C(=O)N/C(=C/c2ccc(OC)cc2)C1=O	none
Cc1ccc(-c2nc(N)n(S(C)(=O)=O)n2)cc1	Yeast superoxide 65 | CR mimetic CP inactive | DHE fluor count inactive
Cn1c(=O)c(C(=O)NNC(=O)c2ccccc2F)c(O)c2ccccc21	Yeast superoxide 64 | CR mimetic CP inactive | DHE fluor count inactive
CCN(CC)CC(=O)Nc1sc(C)c(C)c1C(=O)c1ccc(C)cc1	none
O=C(Nc1ccc(F)c(F)c1)c1ccc(F)c(S(=O)(=O)N2CCOCC2)c1	Yeast superoxide 56 (no result: ATG4B inhibitor) | CR mimetic CP inactive | DHE fluor count inactive
O=C(O)c1cc(=O)[nH]c2ccc(S(=O)(=O)Nc3ccc(F)cc3)cc12	Yeast superoxide 57 | CR mimetic CP inactive | DHE fluor count inactive
C=C(C)CNC(=S)NNC(=O)CCn1c2ccc(Cl)cc2c2cc(Cl)ccc21	none | CR mimetic CP inactive | DHE fluor count inactive
COc1ccc(NC(C)=O)cc1NC(=O)CSc1nnc(-c2ccc(F)cc2)n1N	none | CR mimetic CP inactive | DHE fluor count inactive
O=C(NNC(=O)c1ccc(Cl)cc1Cl)Nc1ccccc1	Yeast superoxide 63 | CR mimetic CP inactive | DHE fluor count inactive
CN(NC1OC(=O)c2ccccc21)c1ccc(Cl)cc1[N+](=O)[O-] (configuration not stated)	Yeast superoxide 55 | CR mimetic CP inactive | DHE fluor count inactive
O=S(=O)(c1ccc(Cl)s1)N1CCC(Cc2ccccc2)CC1	Yeast superoxide 62 | CR mimetic CP inactive | DHE fluor count inactive
Cc1[nH]c2ccccc2c1/C=N/n1cnnc1	none
Cc1ccccc1CC1(CO)CCCN(C(=O)c2ccccc2N(C)C)C1 (configuration not stated)	none
